Results as given in PubChem BioAssay (EPA / NIEHS).
Results filed as inconclusive are left out. Active and inactive are the calls of the source. Rule for the calls: active = hit-call score of the fitted dose curve at least 0.9, where 1 is the maximum; inconclusive = response in the unintended direction; inactive = score below 0.9.

target: Bile acid receptor (Homo sapiens) (UniProt Q96RI1); experiment: OT_FXR_FXRSRC1_1440: Odyssey Thera (OT) 24-hour HEK293T Protein-Complementation Assay for Farnesoid X receptor/SRC-1 Co-activator (AID 2283384)
Sequence (Q96RI1 whole entry, looked up, the tested form may be a part): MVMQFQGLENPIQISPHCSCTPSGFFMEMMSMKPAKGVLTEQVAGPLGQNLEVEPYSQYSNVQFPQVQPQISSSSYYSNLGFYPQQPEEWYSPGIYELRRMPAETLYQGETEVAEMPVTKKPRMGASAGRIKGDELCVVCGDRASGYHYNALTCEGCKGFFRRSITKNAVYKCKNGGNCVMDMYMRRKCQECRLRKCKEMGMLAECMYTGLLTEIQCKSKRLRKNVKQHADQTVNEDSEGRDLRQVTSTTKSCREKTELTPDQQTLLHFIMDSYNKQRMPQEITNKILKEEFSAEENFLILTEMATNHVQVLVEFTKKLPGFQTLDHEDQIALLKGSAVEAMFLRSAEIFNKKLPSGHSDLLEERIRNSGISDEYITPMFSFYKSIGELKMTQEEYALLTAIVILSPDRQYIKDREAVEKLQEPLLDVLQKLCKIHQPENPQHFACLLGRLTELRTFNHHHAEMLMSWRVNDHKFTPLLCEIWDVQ
Protocol: OT_FXR_FXRSRC1_1440 is a cell-based assay that uses HEK293T, a human kidney cell line, with measurements taken at 24 hours after chemical dosing in a 384-well plate.OT_FXR_FXRSRC1_1440 is one of one assay component(s) measured or calculated from the OT_FXR_FXRSRC1_1440 assay. It is designed to make measurements of protein fragment complementation, a form of binding reporter, as detected with fluorescence intensity signals by Protein-fragment Complementation technology.Data from the assay component OT_FXR_FXRSRC1_1440 was analyzed into 1 assay endpoint. This assay endpoint, OT_FXR_FXRSRC1_1440, was analyzed in the positive analysis fitting direction relative to DMSO as the negative control and baseline of activity. Using a type of binding reporter, measures of receptor for gain-of-signal activity can be used to understand the binding at the pathway-level as they relate to the gene NR1H4. Furthermore, this assay endpoint can be referred to as a primary readout, because the performed assay has only produced 1 assay endpoint. To generalize the intended target to other relatable targets, this assay endpoint is annotated to the nuclear receptor intended target family, where the subfamily is non-steroidal.
Protein-fragment complementation assay, or PCA, is a method for the identification and quantification of protein-protein interactions. In the PCA, the proteins of interest ("bait" and "prey") are each covalently linked to fragments of a third protein (e.g. DHFR, which acts as a "reporter"). Interaction between the bait and the prey proteins brings the fragments of the reporter protein in close proximity to allow them to form a functional reporter protein whose activity can be measured.

SMILES | outcome | AC50
CC/C=C\CCO | inactive | 
c1ccc(CNc2ncnc3nc[nH]c23)cc1 | inactive | 
O=C(CC(C(=O)OC1CCCCC1)S(=O)(=O)O)OC1CCCCC1 (configuration not stated) | inactive | 
Oc1cccc2ccccc12 | inactive | 
Cc1cc2nc3c(=O)[nH]c(=O)nc-3n(C[C@H](O)[C@H](O)[C@H](O)CO)c2cc1C |  | 52.7 µM (active)
CCCCCC[C@@H](O)C/C=C\CCCCCCCC(=O)O | inactive | 
O=C(Oc1ccccc1)c1ccccc1 | inactive | 
COC(=O)[C@]1(C)CCC[C@@]2(C)[C@H]1CC=C1C=C(C(C)C)CC[C@@H]12 |  | 12.8 µM (active)
Sc1nc2ccccc2s1 | inactive | 
CC(=O)OC(C)(C)Cc1ccccc1 | inactive | 
O=C1NC(=O)C2CC=CCC12 (configuration not stated) | inactive | 
CCO[Si](CCCN)(OCC)OCC | inactive | 
